# From paper PMC8384837, “Expanding the binding specificity for RNA recognition by a PUF domain”
# Assays:
# Experiment in all cases: yeast three-hybrid, YBZ-1, SC-Leu-His + 0.5 mM 3-AT, 4 days
# Conditions in all cases: tags: N-Gal4 AD-HA kept; label: inside an RPR1-promoter hybrid RNA with tandem MS2 sites; ssRNA
# PUM1 PUF domain R4-HNV = PUM1 PUF domain R4-HNV (Homo sapiens, UniProt Q14671 828-1176, N971H;H972N;Q975V)
# Method in brief: (§1)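 Sequencing with Illumina followed PCR amplification of the repeat regions from transformants grown four days on SC-Leu (input) or SC-Leu-His + 0.5 mM 3-AT (selection). The transformants were strain YBZ-1 with a LexA–MS2 coat fusion and a HIS3 reporter, carrying Pumilio-1 PUF domain libraries and matching RNA elements. The interaction score is the log change in variant frequency from input to selection, computed in log2 with a pseudocount of 1 for absent variants.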
# PUM1 PUF domain R4-TPQ = PUM1 PUF domain R4-TPQ (Homo sapiens, UniProt Q14671 828-1176, N971T;H972P)
# Chain of PUM1 PUF domain R4-TPQ (Q14671 828-1176 N971T/H972P): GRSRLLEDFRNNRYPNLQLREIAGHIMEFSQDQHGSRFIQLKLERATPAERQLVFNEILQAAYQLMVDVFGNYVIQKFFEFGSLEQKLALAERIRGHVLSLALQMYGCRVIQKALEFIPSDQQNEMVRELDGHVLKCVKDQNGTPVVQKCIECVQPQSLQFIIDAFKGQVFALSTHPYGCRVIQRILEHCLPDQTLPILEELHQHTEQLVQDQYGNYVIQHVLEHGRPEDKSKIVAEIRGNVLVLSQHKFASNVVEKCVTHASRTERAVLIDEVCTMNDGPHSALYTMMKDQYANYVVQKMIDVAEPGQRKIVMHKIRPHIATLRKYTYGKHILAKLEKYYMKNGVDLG
# Method in brief: as §1
# PUM1 PUF domain R5-DFR = PUM1 PUF domain R5-DFR (Homo sapiens, UniProt Q14671 828-1176, C1007D;R1008F;Q1011R)
# Chain of PUM1 PUF domain R5-DFR (Q14671 828-1176 C1007D/R1008F/Q1011R): as the sequence (Q14671 828-1176 N971T/H972P) above, with T144N, P145H, C180D, R181F, Q184R counted along it
# Method in brief: as §1
# PUM1 PUF domain R1-TWR = PUM1 PUF domain R1-TWR (Homo sapiens, UniProt Q14671 828-1176, S863T;R864W;Q867R)
# Chain of PUM1 PUF domain R1-TWR (Q14671 828-1176 S863T/R864W/Q867R): as the sequence (Q14671 828-1176 N971T/H972P) above, with S36T, R37W, Q40R, T144N, P145H counted along it
# Method in brief: as §1
# PUM1 PUF domain R4-EHD = PUM1 PUF domain R4-EHD (Homo sapiens, UniProt Q14671 828-1176, N971E;Q975D)
# Chain of PUM1 PUF domain R4-EHD (Q14671 828-1176 N971E/Q975D): as the sequence (Q14671 828-1176 N971T/H972P) above, with T144E, P145H, Q148D counted along it
# Method in brief: as §1
# PUM1 PUF domain R4-SMS = PUM1 PUF domain R4-SMS (Homo sapiens, UniProt Q14671 828-1176, N971S;H972M;Q975S)
# Chain of PUM1 PUF domain R4-SMS (Q14671 828-1176 N971S/H972M/Q975S): as the sequence (Q14671 828-1176 N971T/H972P) above, with T144S, P145M, Q148S counted along it
# Method in brief: as §1
# PUM1 PUF domain R3-VFG = PUM1 PUF domain R3-VFG (Homo sapiens, UniProt Q14671 828-1176, C935V;R936F;Q939G)
# Chain of PUM1 PUF domain R3-VFG (Q14671 828-1176 C935V/R936F/Q939G): as the sequence (Q14671 828-1176 N971T/H972P) above, with C108V, R109F, Q112G, T144N, P145H counted along it
# Method in brief: as §1
# PUM1 PUF domain R3-CHG = PUM1 PUF domain R3-CHG (Homo sapiens, UniProt Q14671 828-1176, R936H;Q939G)
# Chain of PUM1 PUF domain R3-CHG (Q14671 828-1176 R936H/Q939G): as the sequence (Q14671 828-1176 N971T/H972P) above, with R109H, Q112G, T144N, P145H counted along it
# Method in brief: as §1
# PUM1 PUF domain R5-HKK = PUM1 PUF domain R5-HKK (Homo sapiens, UniProt Q14671 828-1176, C1007H;R1008K;Q1011K)
# Chain of PUM1 PUF domain R5-HKK (Q14671 828-1176 C1007H/R1008K/Q1011K): as the sequence (Q14671 828-1176 N971T/H972P) above, with T144N, P145H, C180H, R181K, Q184K counted along it
# Method in brief: as §1
# PUM1 PUF domain R5-TRK = PUM1 PUF domain R5-TRK (Homo sapiens, UniProt Q14671 828-1176, C1007T;Q1011K)
# Chain of PUM1 PUF domain R5-TRK (Q14671 828-1176 C1007T/Q1011K): as the sequence (Q14671 828-1176 N971T/H972P) above, with T144N, P145H, C180T, Q184K counted along it
# Method in brief: as §1
# PUM1 PUF domain R5-QQG = PUM1 PUF domain R5-QQG (Homo sapiens, UniProt Q14671 828-1176, C1007Q;R1008Q;Q1011G)
# Chain of PUM1 PUF domain R5-QQG (Q14671 828-1176 C1007Q/R1008Q/Q1011G): as the sequence (Q14671 828-1176 N971T/H972P) above, with T144N, P145H, C180Q, R181Q, Q184G counted along it
# Method in brief: as §1
# PUM1 PUF domain R3-RPR = PUM1 PUF domain R3-RPR (Homo sapiens, UniProt Q14671 828-1176, C935R;R936P;Q939R)
# Chain of PUM1 PUF domain R3-RPR (Q14671 828-1176 C935R/R936P/Q939R): as the sequence (Q14671 828-1176 N971T/H972P) above, with C108R, R109P, Q112R, T144N, P145H counted along it
# Method in brief: as §1
# PUM1 PUF domain R8-KWG = PUM1 PUF domain R8-KWG (Homo sapiens, UniProt Q14671 828-1176, N1122K;Y1123W;Q1126G)
# Chain of PUM1 PUF domain R8-KWG (Q14671 828-1176 N1122K/Y1123W/Q1126G): as the sequence (Q14671 828-1176 N971T/H972P) above, with T144N, P145H, N295K, Y296W, Q299G counted along it
# Method in brief: as §1
# PUM1 PUF domain R8-CYN = PUM1 PUF domain R8-CYN (Homo sapiens, UniProt Q14671 828-1176, N1122C;Q1126N)
# Chain of PUM1 PUF domain R8-CYN (Q14671 828-1176 N1122C/Q1126N): as the sequence (Q14671 828-1176 N971T/H972P) above, with T144N, P145H, N295C, Q299N counted along it
# Method in brief: as §1
# PUM1 PUF domain R8-KWK = PUM1 PUF domain R8-KWK (Homo sapiens, UniProt Q14671 828-1176, N1122K;Y1123W;Q1126K)
# Chain of PUM1 PUF domain R8-KWK (Q14671 828-1176 N1122K/Y1123W/Q1126K): as the sequence (Q14671 828-1176 N971T/H972P) above, with T144N, P145H, N295K, Y296W, Q299K counted along it
# Method in brief: as §1
# Chain of PUM1 PUF domain R4-HNV (Q14671 828-1176 N971H/H972N/Q975V): as the sequence (Q14671 828-1176 N971T/H972P) above, with T144H, P145N, Q148V counted along it
sequence,measurement,setting,value
GGCUAGAACUAGUGGAUCCCCCGGCGCCCGGCGGCUCGAGCCCGGGUAAGUGUACAUAGUCUGCAUGCCGCCGGGCGCCAUGCCUGCAGGUCGACUCUAGAAAACAUG,binding signal,PUM1 PUF domain R4-HNV,2.63 log2 enrichment (interaction score)
same,binding signal,PUM1 PUF domain R4-TPQ,3.39 log2 enrichment (interaction score)
GGCUAGAACUAGUGGAUCCCCCGGCGCCCGGCGGCUCGAGCCCGGGUAAGUGUCAAUAGUCUGCAUGCCGCCGGGCGCCAUGCCUGCAGGUCGACUCUAGAAAACAUG,binding signal,PUM1 PUF domain R5-DFR,5.27 log2 enrichment (interaction score)
GGCUAGAACUAGUGGAUCCCCCGGCGCCCGGCGGCUCGAGCCCGGGUAAGUGUAAAUCGUCUGCAUGCCGCCGGGCGCCAUGCCUGCAGGUCGACUCUAGAAAACAUG,binding signal,PUM1 PUF domain R1-TWR,5.66 log2 enrichment (interaction score)
GGCUAGAACUAGUGGAUCCCCCGGCGCCCGGCGGCUCGAGCCCGGGUAAGUGUAUAUAGUCUGCAUGCCGCCGGGCGCCAUGCCUGCAGGUCGACUCUAGAAAACAUG,binding signal,PUM1 PUF domain R4-EHD,6.81 log2 enrichment (interaction score)
same,binding signal,PUM1 PUF domain R4-SMS,1.55 log2 enrichment (interaction score)
same,binding signal,PUM1 PUF domain R4-TPQ,4.97 log2 enrichment (interaction score)
GGCUAGAACUAGUGGAUCCCCCGGCGCCCGGCGGCUCGAGCCCGGGUAAGUGUAAGUAGUCUGCAUGCCGCCGGGCGCCAUGCCUGCAGGUCGACUCUAGAAAACAUG,binding signal,PUM1 PUF domain R3-VFG,1.68 log2 enrichment (interaction score)
same,binding signal,PUM1 PUF domain R3-CHG,0.98 log2 enrichment (interaction score)
GGCUAGAACUAGUGGAUCCCCCGGCGCCCGGCGGCUCGAGCCCGGGUAAGUGUUAAUAGUCUGCAUGCCGCCGGGCGCCAUGCCUGCAGGUCGACUCUAGAAAACAUG,binding signal,PUM1 PUF domain R5-HKK,2.41 log2 enrichment (interaction score)
same,binding signal,PUM1 PUF domain R5-TRK,4.73 log2 enrichment (interaction score)
same,binding signal,PUM1 PUF domain R5-QQG,2.7 log2 enrichment (interaction score)
GGCUAGAACUAGUGGAUCCCCCGGCGCCCGGCGGCUCGAGCCCGGGUAAGUGUAAUUAGUCUGCAUGCCGCCGGGCGCCAUGCCUGCAGGUCGACUCUAGAAAACAUG,binding signal,PUM1 PUF domain R3-VFG,4.61 log2 enrichment (interaction score)
same,binding signal,PUM1 PUF domain R3-RPR,5.3 log2 enrichment (interaction score)
GGCUAGAACUAGUGGAUCCCCCGGCGCCCGGCGGCUCGAGCCCGGGUAAGCGUAAAUAGUCUGCAUGCCGCCGGGCGCCAUGCCUGCAGGUCGACUCUAGAAAACAUG,binding signal,PUM1 PUF domain R8-KWG,6.36 log2 enrichment (interaction score)
same,binding signal,PUM1 PUF domain R8-CYN,2.28 log2 enrichment (interaction score)
same,binding signal,PUM1 PUF domain R8-KWK,6.96 log2 enrichment (interaction score)
